The values below come from PubChem BioAssay AID504848 (National Center for Advancing Translational Sciences (NCATS), 2011).

About 1,400 (61%) of roughly 2,300 compounds were called active. Another 29% or so got no clear call; they are omitted. The call rests on the fitted dose curve; in most records, active means well fitted inhibition curve with a large enough effect; inconclusive means small, poorly fitted or top-dose-only effect, or effect the other way; inactive means no such curve, though single readings can be large or run the other way. So high a share suggests a set chosen from earlier hits. Some of the results follow.
Potency means the concentration at half of the fitted maximal effect.

The nature of this assay: Confirmation screen for delayed death inhibitors of the malarial parasite plastid, 96 hour incubation. Further: nearly all actives have a fitted effect of over 60% in size. The conditions noted are these: P. falciparum luciferase growth in erythrocytes; series mostly up to 28.7 µM. In short, it runs like this:
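Two-generation (96 h, 37 C) exposure of P. falciparum carrying an integrated firefly luciferase reporter in erythrocytes, 0.1% parasitemia and 2% hematocrit final, Albumax-supplemented RPMI. Luminescence decrease measures growth inhibition.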
Turning to `CCOc1ccccc1NC(=O)COc1coc(CN2CCc3ccccc3C2)cc1=O`, the Potency is 11.2 µM (active).
Next, `O=C(Nc1ccccc1N1CCOCC1)c1ccc(F)c(S(=O)(=O)N2CCOCC2)c1`: 8.91 µM (active); `O=C(COC(=O)c1ccc(O)cc1O)Nc1ccc2ccccc2c1`: “inactive”.
Next, `COCCn1c(SCC(=O)Nc2ccccc2F)nc2c(c1=O)SCC2`: “inactive”.
Turning to `C=C1c2c(Cl)ccc(O)c2C(O)=C2C(=O)[C@@]3(O)C(O)=C(C(N)=O)C(=O)[C@@H](N(C)C)[C@@H]3[C@@H](O)[C@H]12`, the Potency was 2 µM (active).
For `C=CCNC(=O)c1oc2ccc(S(=O)(=O)N3CCCCC3)cc2c1C` the value was 11.2 µM (active); for `Cc1ccc(N2C(=O)N3[C@H](c4ccc(F)cc4)[C@@H]4C(=O)N(C5CCCCC5)C(=O)[C@@H]4[C@]3(Cc3ccccc3)C2=O)cc1`, 5.62 µM (active); for `COC(=O)C1=C(C)NC2=C(C(=O)CC(c3cccs3)C2)C1c1ccsc1` (centres undefined), 12.6 µM (active).
Next, `CCC(C)NC(=O)c1cc(Cl)c(NC(=O)C2=C(C)OCCS2)cc1OC` (centres undefined): 10 µM (active); `O=C(c1ccc([N+](=O)[O-])cc1)n1nc(-c2ccccc2)nc1NCc1ccc(F)cc1`: 10 µM (active); `COCCN(C(=O)CCCC(=O)Nc1ccccn1)C(C(=O)NC1CCCCC1)c1ccc(C)cc1` (centres undefined): 10 µM (active).
For `COc1ccc(C2c3c(ncn(CCCN4CCOCC4)c3=N)Oc3ccc4ccccc4c32)cc1OC` (centres undefined) the value was 2.24 µM (active).
As for `CCN(CC)S(=O)(=O)c1ccc(N2CCc3ccccc3C2)nc1`, the Potency was 14.1 µM (active).
For `Clc1ccc(-c2c[n+](Cc3ccc(Cl)cc3Cl)c3n2CCCCC3)cc1` the value was 0.0794 µM (active); for `C#CCOCCOCCOCCNc1nc(N2CCN(C(=O)Cn3cc(CCCCN)nn3)CC2)nc(N2CCN(C(=O)[C@H](C)n3cc(CCCN=C(N)N)nn3)CC2)n1`, 1 µM (active); for `Fc1ccccc1N1CCN(c2ncnc3[nH]ncc23)CC1`, “inactive”.
Regarding `C=CCn1cccc(/C=C/C(=O)c2ccc(C(C)(C)C)cc2)c1=S`, the Potency was 0.794 µM (active).
Turning to `O=C(Nc1ccc(S(=O)(=O)N2CCOCC2)cc1)c1ccc([N+](=O)[O-])o1`, the Potency is 3.55 µM (active).
Take `CC(C)C[C@H](NC(=O)c1nc[nH]c1C(=O)N1CCN(C(=O)OC(C)(C)C)CC1)C(=O)OC(C)(C)C`: the Potency is 15.8 µM (active).
Next, `OC(c1cc(C(F)(F)F)nc2c(C(F)(F)F)cccc12)C1CCCCN1` (centres undefined): 0.0501 µM (active).
For `CC(C)N(C(=O)CSc1nnc(-c2ccc3c(c2)OCO3)n1C)C(C)C` the value was 10 µM (active).
Regarding `CCN(CC)CCn1c(SCC(=O)NCc2ccccc2)nc2c(sc3ccccc32)c1=O`, the Potency was 5.01 µM (active).
For `Cc1cccc2cc3c(nc12)SC(=NCC1CCCO1)N(Cc1ccco1)C3` (centres undefined), the Potency is 2 µM (active).
For the molecule `Cc1sc(N/N=C/c2cccnc2)nc1-c1ccccc1`, the Potency is 12.6 µM (active).
Next, `O=C(CN1CCN(c2ccc(F)cc2)CC1)Nc1ccc(S(=O)(=O)N2CCOCC2)cc1`: 10 µM (active); `Cc1ccc(/C=C/c2ccc(N(C)C)cc2)[n+](C)c1`: 0.501 µM (active); `CC(Oc1ccccc1F)C(=O)Nc1ccc2ccccc2c1` (centres undefined): “inactive”.
Take `CC(=O)c1ccc[n+](CC(=O)NC(C)c2ccccc2)c1` (centres undefined): the Potency is 4.47 µM (active).
For `O=C(COc1cc2oc(=O)c3c(c2cc1Cl)CCC3)NCC(O)c1ccccc1` (centres undefined) the value was 8.91 µM (active).
Next, `Cn1c(=O)[nH]c(=O)c2c1nc(NCc1ccccc1)n2Cc1ccc(F)cc1`: 3.55 µM (active); `CC(=O)Nc1cccc(C(=O)/C=C/c2ccc(C)cc2)c1`: 15.8 µM (active); `COc1ccccc1-c1cc(C(=O)N/N=C/c2ccc(C)s2)c2ccccc2n1`: 5.01 µM (active).
For `COc1ccc(C)c2sc(NC(=O)CCS(=O)(=O)c3ccccc3)nc12` the value was “inactive”; for `O=C(Nc1cccc([N+](=O)[O-])c1)c1ccc2nsnc2c1`, “inactive”.
Turning to `CCCCSc1nnc(-c2cc3c(C(F)(F)F)nn(C)c3s2)n1C`, the Potency was 10 µM (active).
Next, `CN(C)c1cc[n+](CC(=O)Nc2ccc(OC(F)F)cc2)cc1`: 1.58 µM (active); `COC(=O)c1ccc(NC(=O)C[n+]2ccccc2C)cc1`: 12.6 µM (active).
For `COc1ccc(-n2c(C)cc(C(=O)Cn3c(NCCO)nc4ccccc43)c2C)cc1` the value was 10 µM (active); for `CC1=C(C(=O)NC2CC(C)(C)Cc3c2cnn3-c2ccc(C)cc2)OCCO1` (centres undefined), 11.2 µM (active); for `COC(=O)C(NC(=O)c1ccccc1C)(Nc1ncc(S(=O)(=O)c2ccc([N+](=O)[O-])cc2)s1)C(F)(F)F` (centres undefined), 3.16 µM (active).
For `Cn1c(=O)n(C)c2cc(NC(=O)CCl)ccc21` the value was 2 µM (active); for `Cc1[nH]c(=O)c(C(=O)/C=C/c2ccccc2F)c2c1CCCC2`, 5.62 µM (active).
Take `COc1ccc(Nc2nnc(-c3ccccc3)c3ccccc23)cc1C(=O)N1CCCCC1`: the Potency is 2.82 µM (active).
Next, `Cc1cc(C)n(Cc2ccc(C(=O)N/N=C/c3ccc(-c4ccc([N+](=O)[O-])cc4)o3)o2)n1`: 5.01 µM (active); `O=C(COC(=O)C1C2CC3OC(=O)C1C3C2)Nc1ccccc1` (centres undefined): “inactive”.
For the molecule `N=C1S/C(=C\c2ccco2)C(=O)N1c1nccs1`, the Potency was 12.6 µM (active).
Take `CCc1nc(SCC(=O)Nc2ccccc2OC)c2c(C)c(C)sc2n1`: the Potency was 12.6 µM (active).
For `Cc1c(OCC(=O)NCc2cccnc2)ccc2c3c(c(=O)oc12)CCCC3` the value was 12.6 µM (active); for `COc1ccc(-c2csc(N3CCN(C(=O)c4ccco4)CC3)n2)cc1`, 12.6 µM (active).
For `CCCC(=O)Nc1nnc(CC(=O)N2CCCC2)s1` the value was “inactive”.
Regarding `C[C@H]1CN=C2N(CCNC(=O)CCC3CCCCC3)[C@H](Cc3ccc(O)cc3)CN21`, the Potency is 6.31 µM (active).
For `Cc1ccc(-c2csc(SCC(=O)c3c(N)n(C4CC4)c(=O)[nH]c3=O)n2)cc1` the value was “inactive”.
For `COc1ccc(/C=N/NC(=O)c2cc(-c3ccccc3)nc3ccccc23)cc1O` the value was “inactive”; for `CC(C)C(=O)N1CCN(c2ccc(NC(=O)c3ccco3)cc2Cl)CC1`, 6.31 µM (active).
For `COc1ccc(N2CCN(CCCn3c(=S)[nH]c4ccccc4c3=O)CC2)cc1` the value was 12.6 µM (active); for `Cc1c(OC(C)C(=O)NCC2CCC(C(=O)O)CC2)ccc2c1oc(=O)c1ccccc12` (centres undefined), 12.6 µM (active); for `Cc1cc(C)cc(NC(=O)C2C3C=CC4(O3)C2C(=O)N(CCCN2CCCC2)C4C(=O)NC2CCCC(C)C2C)c1` (centres undefined), 12.6 µM (active).
For `CCOC(=O)c1c(-c2ccc(F)cc2)csc1NC(=O)c1c(-c2ccccc2)noc1C`, the Potency was 7.08 µM (active).
Next, `O=C(Nc1ccc2c(c1)CCCN2C(=O)c1ccco1)c1cc([N+](=O)[O-])ccc1Cl`: 14.1 µM (active); `CCOc1ccc(NC(=O)CC2C(=O)N(c3ccccc3)C(=O)N2CCOC)cc1` (centres undefined): “inactive”.
Next, `CCc1ccccc1Nc1nc(N)nc(COC(=O)CCC(=O)c2ccc(F)cc2)n1`: 2.51 µM (active); `CCN(CC)C(=O)C1CCCN(C(=O)c2cc(COc3ccc4ncccc4c3)on2)C1` (centres undefined): 11.2 µM (active); `CN1C(=O)C(C)(C)c2cc(S(=O)(=O)NCC3CCC(C(=O)NCc4ccc(F)cc4)CC3)ccc21` (centres undefined): 11.2 µM (active).
Next, `O=C(Nc1ccccc1O)c1ccc([N+](=O)[O-])cc1`: 12.6 µM (active); `O=C(Cc1cn2ccsc2n1)Nc1nc2c(s1)CCCC2`: “inactive”; `Cc1onc(-c2c(F)cccc2Cl)c1-c1nnc(-c2ccc(C(F)(F)F)cc2)o1`: 6.31 µM (active).
Take `CCOC(=O)c1c(-c2cccc(C)c2)csc1NC(=O)c1c(-c2ccccc2)noc1C`: the Potency was 8.91 µM (active).
For `CCCCCCn1c(=O)[nH]c2nc3cc(N)ccc3nc2c1=O` the value was 14.1 µM (active).
Next, `CCN(CC)C(=O)COc1coc(CN2CCN(c3ccccc3)CC2)cc1=O`: 7.94 µM (active).
For `CCN1C/C(=C/c2ccc(OC)c(O)c2)C(=O)/C(=C/c2ccc(OC)c(O)c2)C1` the value was 14.1 µM (active).
As for `S=C(NCc1ccncc1)Nc1ccc(Br)cc1Cl`, the Potency is 12.6 µM (active).
Next, `CCn1c(SCC(=O)Nc2ccc(C)cc2)nc2sc3c(c2c1=O)CCN(C)C3`: 0.708 µM (active).
For `O=C(Cn1c(=O)oc2ccc(Cl)cc21)NC1CCCCC1`, the Potency is 10 µM (active).
Turning to `CC(C)C1C(=O)CC(c2ccccc2)NC1c1ccccc1` (centres undefined), the Potency is 15.8 µM (active).
Next, `CCCCn1c(=O)[nH]c(=O)c2c1nc(Cn1ncc(Cl)c(Cl)c1=O)n2CCC`: 10 µM (active); `COc1cc([N+](=O)[O-])ccc1NC(=O)Nc1cccnc1`: 10 µM (active); `Cc1cc(=O)n2nc(N3CCC(C(=O)NCc4ccc(Cl)cc4)CC3)sc2n1`: 10 µM (active).
For `Cc1nn(-c2ccccc2)c(N2CCCC2)c1/C=N/NC(=S)Nc1ccccc1F` the value was 12.6 µM (active).
Next, `CC(C)(C)C(=O)NNC(=O)c1cc(C(C)(C)C)nn1Cc1ccccc1`: 14.1 µM (active); `O=C(Cn1c(=O)c(=O)n(Cc2ccccc2)c2ccc(Cl)cc21)Nc1cccc(F)c1`: 12.6 µM (active).
In the case of `COC(=O)c1ccc(Sc2nnnn2-c2ccccc2)c([N+](=O)[O-])c1`, the Potency was 12.6 µM (active).
For `Cc1nn(Cc2c(Cl)cccc2Cl)c(C)c1NC(=O)c1cc(C(C)C)on1` the value was “inactive”.
For `CCCCn1c(C2CCCCC2)nc2cc3[nH]c(=O)c(C(C)C)nc3cc21` the value was 11.2 µM (active).
For `CCOc1cccc2sc(NC(=O)CCS(=O)(=O)c3ccccc3)nc12` the value was 5.62 µM (active); for `CN(CC(=O)Nc1ccc(Cl)cc1)C(=O)Cc1c(F)cccc1Cl`, 10 µM (active); for `CC(C)c1ccc2[nH]c(O)c(N=NC(=O)c3ccc(CSc4nncn4C)cc3)c2c1`, 2.24 µM (active).
On to `Cc1ccc(CCNC(=O)C2CCN(S(=O)(=O)c3ccc4c(c3)NC(=O)CO4)CC2)cc1`, for which the Potency was 10 µM (active).
With `COC(=O)c1ccc(COc2ccc(-c3nnn(CC(N)=O)n3)cc2)cc1`, the Potency is 1.58 µM (active).
As to `CC(C)CN1C2CCCC1CC(NC(=S)NCc1ccco1)C2` (centres undefined), the Potency was 10 µM (active).
